Assay outcomes as filed in PubChem BioAssay.
Hits are enriched below; roughly 1.8% of the tested compounds scored in any of these assays.
GSIS activator: primary screen for activators of insulin secretion dependent on glucose, INS-1E cells, GLuc reporter luminescence; AID 743287; activation, % at 16.6 µM; INS-1E GLuc reporter insulin secretion, 2-3 h; actives 0.61% (n = 370,000);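 active = lowest replicate activation of at least 40%, so every replicate reaches that level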
ABCB6 inh 2: blocks the human ABCB6 transporter; actives 0.19% (n = 360,000); K562-ABCB6 porphyrin accumulation, flow cytometry, 1 h; hits give low values; fluorescence ratio to DMSO, % at 10 µM; Q9NP58;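 active = fluorescence ratio to DMSO below 75%, the collection mean minus 3 SD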;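 note: signal is porphyrin accumulated inside mitochondria; lower ratio means ABCB6 inhibition with less porphyrin fluorescence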
hiPSC survival: increases survival of single human iPS cells; survival enhancement, % at 20 µM; hiPSC single-cell survival, ATPlite luminescence; 100% = ROCK inhibitor wells, 0% = DMSO; actives 0.044% (n = 360,000); in the data active = survival enhancement above about 18%;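 note: cells exposed to compounds for 16 hours before the ATP read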
NRP1-CendR mod: NRP-1/CendR interaction modulation | O14786 | FAM-RPARPAR peptide binding to NRP-1, fluorescence polarization | inhibition, % at 25 µM | actives 0.85% (n = 360,000) | AID 602438;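 active = inhibition or corrected inhibition above about 18%, plus a signal ratio from 0.5 to 1.5, limit read from the data, passing the limit was not always enough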
Target sequence (O14786 whole entry, looked up): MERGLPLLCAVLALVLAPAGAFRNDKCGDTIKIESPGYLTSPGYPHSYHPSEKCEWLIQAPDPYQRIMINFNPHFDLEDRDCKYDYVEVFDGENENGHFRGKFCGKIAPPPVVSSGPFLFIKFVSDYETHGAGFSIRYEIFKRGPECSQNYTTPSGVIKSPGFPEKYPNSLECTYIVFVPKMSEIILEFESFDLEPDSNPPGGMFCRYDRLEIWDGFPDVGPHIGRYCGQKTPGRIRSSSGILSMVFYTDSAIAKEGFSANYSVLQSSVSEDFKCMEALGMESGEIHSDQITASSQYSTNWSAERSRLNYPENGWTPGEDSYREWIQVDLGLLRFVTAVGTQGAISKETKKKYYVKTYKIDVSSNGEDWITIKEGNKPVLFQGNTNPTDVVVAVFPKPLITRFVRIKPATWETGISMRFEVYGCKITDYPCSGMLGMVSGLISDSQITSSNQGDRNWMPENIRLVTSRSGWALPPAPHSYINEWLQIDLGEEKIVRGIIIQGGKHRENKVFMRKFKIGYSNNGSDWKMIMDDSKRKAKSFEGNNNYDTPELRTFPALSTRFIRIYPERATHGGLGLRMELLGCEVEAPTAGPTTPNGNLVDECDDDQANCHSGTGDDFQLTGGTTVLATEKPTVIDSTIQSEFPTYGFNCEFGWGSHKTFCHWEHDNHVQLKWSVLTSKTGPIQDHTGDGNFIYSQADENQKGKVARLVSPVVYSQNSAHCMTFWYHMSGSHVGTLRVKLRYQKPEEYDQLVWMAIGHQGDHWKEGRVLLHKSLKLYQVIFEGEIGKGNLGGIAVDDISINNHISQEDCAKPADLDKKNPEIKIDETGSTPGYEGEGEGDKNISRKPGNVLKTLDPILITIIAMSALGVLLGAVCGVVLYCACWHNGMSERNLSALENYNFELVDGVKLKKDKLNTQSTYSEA
ARNT TACC3 PPI: ARNT/TACC3 interaction disruption | actives 0.66% (n = 390,000) | Q9Y6A5 | AID 623870 | AlphaScreen His-ARNT PAS-B/GST-TACC3 binding, luminescence; TACC3 fragment carries E629A point mutation | inhibition, % at 9.99 µM;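 active = mean inhibition of replicates at least 50% and at least half of replicates each reaching 50%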
Large screens that a line does not name were inactive; ! = a repeat was not active.

COc1ccc(NC(=O)[C@@H]2CCCN2S(=O)(=O)c2ccc(Cl)cc2)cc1	none
C[C@H]1CC=CC[C@@H](c2ccc(F)cc2)NC(=O)[C@H](C)N(C)C(=O)c2ccccc2O1 (mixture of isomers)	none (no result: ABCB6 inh 2, hiPSC survival, NRP1-CendR mod, ARNT TACC3 PPI)
COC(=O)C1=C(C)N(Cc2ccccc2C(F)(F)F)C(=NCc2ccc(OC)cc2)NC1c1ccc(Cl)cc1 (stereo not given)	GSIS activator 87 (no result: ABCB6 inh 2, hiPSC survival, NRP1-CendR mod, ARNT TACC3 PPI)
O=C(O)C[C@@H]1CC[C@H](NC(=O)CCN2CCCCC2)[C@@H](CO)O1	none (no result: ABCB6 inh 2, hiPSC survival, NRP1-CendR mod, ARNT TACC3 PPI)
COc1ccc(NC(=O)Nc2ccc3c(c2)[C@H]2C[C@H](CC(=O)NCc4ccccn4)O[C@H](CO)[C@H]2O3)cc1	none (no result: ABCB6 inh 2, hiPSC survival, NRP1-CendR mod)
C[C@@H]1CN([C@H](C)CO)C(=O)c2cc(-c3ccccc3)cnc2O[C@@H]1CN(C)C(=O)c1cccnc1	none (no result: ABCB6 inh 2, hiPSC survival, NRP1-CendR mod, ARNT TACC3 PPI)
Cc1onc(-c2ccccc2)c1C(=O)Nc1ccc(N2CCOCC2)cc1	none (no result: GSIS activator)
Cc1cccc(NC(=O)[C@@H]2CCCN2C(=O)OC(C)(C)C)c1	none
COc1cc(CN2[C@@H]3CNC[C@H]2C3c2ccc(/C=C/c3ccccc3)cc2)cc(OC)c1 (stereo not given in full)	GSIS activator 49.2! (no result: ABCB6 inh 2, hiPSC survival, NRP1-CendR mod, ARNT TACC3 PPI)
Cc1c(CC(=O)O)c(=O)oc2c(C)c3occ(-c4ccccc4)c3cc12	NRP1-CendR mod 45
O=C(Nc1nc(-c2ccccn2)cs1)c1ccc2c(c1)OCCO2	ARNT TACC3 PPI 49.7
Cc1ccc(CCN2CC(C(=O)NCCCN3CCCCCC3)CC2=O)cc1 (stereo not given)	hiPSC survival 21.7 (no result: GSIS activator)
CN(C)/C=C1\NC(=S)N(c2ccc(Cl)cc2)C1=O	none (no result: GSIS activator)
N/C(=N\OC(=O)c1ccc(Cl)c(Cl)c1)c1ccccn1	none
C[C@@H]1CN([C@H](C)CO)C(=O)c2cc(-c3ccc(F)cc3)cnc2O[C@H]1CN(C)C(=O)Cc1ccccn1	none (no result: ABCB6 inh 2, hiPSC survival, NRP1-CendR mod)
O=C(Nc1cccnc1Cl)c1cccnc1Cl	hiPSC survival 23 (no result: GSIS activator)
CC1=NN(C(N)=S)C(=O)C1N=Nc1ccc(C)cc1C (stereo not given)	none (no result: ABCB6 inh 2, hiPSC survival, NRP1-CendR mod, ARNT TACC3 PPI)
C=CCOCCN1C(=O)C2C(c3ccccc3)C=CC(c3ccccc3)C2C1=O (stereo not given)	none (no result: GSIS activator, ARNT TACC3 PPI)
O=C(O)C1CCN(C(=O)CSc2nc3cc(Cl)ccc3c(=O)n2Cc2ccccc2)CC1	none
CC12CC(NC(=O)N1c1cccc(C(=O)Nc3ncn[nH]3)c1)c1ccccc1O2 (stereo not given)	ARNT TACC3 PPI 20.7 (no result: GSIS activator)
O=C(Nc1cccnc1Cl)c1ccc(Cl)cc1	none
O=C1NC(c2ccccc2)CCO1 (stereo not given)	none
O=C(C[C@H]1CC[C@H](NC(=O)Nc2cc(F)ccc2F)[C@@H](CO)O1)NCc1ccc2c(c1)OCO2	none (no result: ABCB6 inh 2, hiPSC survival, NRP1-CendR mod)
Cc1ccccc1Oc1cc(-n2ncc(Cl)c(Cl)c2=O)ncn1	ABCB6 inh 2 60
Cc1ccc(S(=O)(=O)N(C)C[C@@H]2Oc3ccc(NC(=O)Nc4ccc(F)cc4)cc3CC(=O)N([C@@H](C)CO)C[C@@H]2C)cc1	none (no result: ABCB6 inh 2, hiPSC survival, NRP1-CendR mod, ARNT TACC3 PPI)
C#CCOCCOCCOCCNc1nc(N2CCN(C(=O)CCCCCCCCCCNC(=O)[C@H](CCCCN)n3cc(C[C@@H](C)CC)nn3)CC2)nc(N2CCN(C(=O)CCCCCCCCCCNC(=O)[C@H](CCCN=C(N)N)n3cc(C[C@@H](C)CC)nn3)CC2)n1	NRP1-CendR mod 39.6 (no result: GSIS activator)
COc1ccc(-n2sc3ccccc3c2=O)cc1	GSIS activator 86.6 (no result: ARNT TACC3 PPI)
O=C(NCCCn1ccnc1)Nc1ccc(Cl)c(Cl)c1	ARNT TACC3 PPI 65 (no result: GSIS activator)
CCNc1nc(NC(N)=S)nc(NC(C)(C)C)n1	GSIS activator 70
CCNC[C@@H]1[C@@H](c2ccc(-c3ccc(F)cc3)cc2)[C@H](CO)N1S(C)(=O)=O	none (no result: ABCB6 inh 2, hiPSC survival, NRP1-CendR mod, ARNT TACC3 PPI)
N/C(=N\S(=O)(=O)c1cccs1)c1ccccc1Cl	none
Cc1nc2ccccc2c2oc(C(=O)N3CCCC(C)C3)cc12 (stereo not given)	GSIS activator 46
O=C(Nc1ccc2c(c1)[C@H]1C[C@@H](CC(=O)N3CCc4ccccc4C3)O[C@H](CO)[C@H]1O2)C1CCC1	none (no result: ABCB6 inh 2, hiPSC survival, NRP1-CendR mod)
CCOc1cc(C(=O)O/N=C(\N)c2ccccn2)cc(OCC)c1OCC	none
C[C@@H]1CN([C@@H](C)CO)C(=O)Cc2cc(NC(=O)CCCCCC(=O)Nc3ccccc3N)ccc2O[C@@H]1CN(C)S(=O)(=O)c1cn(C)cn1	none (no result: ABCB6 inh 2, hiPSC survival, NRP1-CendR mod)
CC(C(=O)N1CCN(c2ccc(Cl)cc2)CC1)c1ncc(C(F)(F)F)cc1Cl (stereo not given)	NRP1-CendR mod 47 (no result: GSIS activator)
[O-]/[N+](=C\c1ccccc1)c1ccccc1	none
Cc1cccc(CS(=O)(=O)c2ncc(Cl)c(C(=O)NCc3ccc4c(c3)OCO4)n2)c1	none
COc1ccc(C2=NN(C(=O)CCCC(=O)O)C(c3cccs3)C2)cc1OC (stereo not given)	GSIS activator 104
COCC(=O)N[C@@H]1CC[C@@H](CC(=O)NCc2ccccc2OC)O[C@@H]1CO	none (no result: ABCB6 inh 2, hiPSC survival, NRP1-CendR mod)
CCCC#Cc1ccc2c(c1)[C@@H]1[C@@H](CCN1C(=O)C1CC1)[C@@H](CO)N2	none (no result: ABCB6 inh 2, hiPSC survival, NRP1-CendR mod, ARNT TACC3 PPI)
Cc1cccc(OCC(=O)N/N=C\c2cccn2C)c1C	ABCB6 inh 2 67
O=C(Cc1ccc([N+](=O)[O-])cc1)Nc1cccc(C(=O)N2CCCCC2)c1	NRP1-CendR mod 26
Cc1ccc2c(c1)C(c1ccncc1)=NNC(c1ccccc1)=N2	none
CCCCC(c1nnnn1CC1CCCO1)N1CCN(c2nc3ccccc3s2)CC1 (stereo not given)	NRP1-CendR mod 18 (no result: GSIS activator)
CCCCSC1(SCCCC)N=C(N)C2(C#N)C(c3ccccc3)NC(C)=CC12C#N (stereo not given)	ARNT TACC3 PPI 56 (no result: GSIS activator)
CCCNC(=O)Nc1ccc2c(c1)C(=O)N(C)C[C@H](OC)[C@H](C)CN(Cc1ccccc1)[C@H](C)CO2	none (no result: ABCB6 inh 2, hiPSC survival, NRP1-CendR mod, ARNT TACC3 PPI)
Cn1cc(S(=O)(=O)NCCc2ccccc2)c(=O)n(C)c1=O	none
N#Cc1ccc(OCC(=O)NCCCn2ccnc2)cc1	ARNT TACC3 PPI 69
CCc1cc2c(=O)c(-c3nc4ccccc4n3C)coc2c(CN2CCC(C)CC2)c1O	none
COc1ccc(OCC(=O)NNC(=O)C2CCCO2)cc1 (stereo not given)	none
O=C(NC1CCCCC1)[C@H]1[C@H](CO)[C@H]2Cn3c(ccc(-c4ccccc4)c3=O)[C@@H]1N2	none (no result: ABCB6 inh 2, hiPSC survival, NRP1-CendR mod, ARNT TACC3 PPI)
CSCC(C)N1CCC(n2nccc2NC(=O)CCOc2ccccc2)CC1 (stereo not given)	NRP1-CendR mod 22
C=C(C)C1Cc2c(C)nn(-c3cccc4cccnc34)c2C1 (stereo not given)	GSIS activator 50.8
C=CCNC(=O)c1onc(CSc2ccc(F)c(F)c2)c1C(=O)NCC=C	NRP1-CendR mod 25.2
CCOC(=O)CN(C(=O)CSc1nnc(-c2ccc(OC)c(OC)c2)o1)c1ccccc1	NRP1-CendR mod 31.0
S=C(Nc1cccc2ccccc12)NN1CCOCC1	NRP1-CendR mod 25 (no result: ABCB6 inh 2)
O=C(O)C[C@H]1c2cc(F)ccc2S(=O)(=O)N1C1CCCCC1	NRP1-CendR mod 25
